Assay results reported in PubChem BioAssay AID2025 (NMMLSC, 2009).
Among all 330,000 compounds or so, about 980 (0.3%) were called active. The sample holds actives, similar compounds and a random draw of the others, so the mix is not that of the screen.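 Rule for the calls: active = percent response vs DMSO below 50%; inconclusive = fewer than 70 events counted for the yeast strain; inactive = the rest.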

Experiment: RPL19A-GFP expression modulators in yeast, primary screen, cell-based, S. cerevisiae, multiplex flow cytometry, MLPCN (AID 2025);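 note: median channel GFP fluorescence of the barcoded RPL19A-GFP strain; ratio of sample median GFP to plate DMSO average so 100% = DMSO; lower means less RPL19A-GFP as with rapamycin TOR inhibition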
Conditions: S. cerevisiae RPL19A-GFP strain, 3 h, at 10 µM, hits give low values

SMILES	percent response vs DMSO
COc1ccc(C(=O)Nc2ncc3c(n2)-c2ccccc2CC3)cc1	97.8% (inactive)
NC(=O)c1nsc(C(=O)N(CCCN2CCOCC2)C(C(=O)NC2CCCCC2)c2ccc(Cl)cc2)c1N (stereo not drawn)	38% [may fluoresce violet] (active)
Cc1cc(OCC(=O)Nc2c(C)n(C)n(-c3ccccc3)c2=O)ccc1[N+](=O)[O-]	97.2% (inactive)
COc1ccc2[nH]c(=O)c(C3c4cc(OC)c(OC)cc4CCN3C(=O)c3ccco3)cc2c1 (stereo not drawn)	103% (inactive)
CCCS(=O)(=O)Nc1ccc(-c2cn3c(n2)SCC3)cc1	40.4% [may fluoresce violet] (active)
O=C(Cc1ccccc1)NNS(=O)(=O)c1ccc([N+](=O)[O-])cc1	97.4% (inactive)
O=C(NCc1ccccn1)c1ccc2nc(-c3ccco3)c(-c3ccco3)nc2c1	99.4% (inactive)
Cc1cc(C)cc(N(CC(=O)NC2CCCC2)C(=O)CCC(=O)Nc2cc(C)on2)c1	46.1% [may fluoresce violet] (active)
CCOc1ccccc1NC(=O)C12CC3CC(C1)CC(c1ccc(C)cc1)(C3)C2	101% (inactive)
COc1ccc([N+](=O)[O-])cc1NCC(=O)c1ccc(C)cc1	104% (inactive)
COc1cc(C(C(=O)NC2CCCC2)N(C(=O)c2ccco2)c2ccccc2C(C)=O)cc(OC)c1OC (stereo not drawn)	108% (inactive)
COc1ccc(S(=O)(=O)NC(C)C(=O)NCc2ccncc2)cc1Cl (stereo not drawn)	99.9% (inactive)
COc1ccc(-c2nnn(Cc3nc(N)nc(N4CCCCC4)n3)n2)cc1	98.7% (inactive)
CC(CN1CCOCC1)OC(=O)c1ccc(C(C)(C)C)cc1 (stereo not drawn)	105% (inactive)
COc1ccc(NC(=O)CN(C)C(=O)CC2CCCCC2)cc1	96.3% (inactive)
COc1ccc(CNC(=O)C2CCN(C(=O)c3ccccc3)CC2)cc1	82.1% (inactive)
NCCCCCC(=O)N/N=C/c1ccc2nccnc2c1	48% [may fluoresce violet] (active)
COCCNC(=O)Nc1ccc2nc(-c3ccco3)c(-c3ccco3)nc2c1	23.4% [may fluoresce violet] (active)
O=C1CSC(c2cccc(F)c2)N1c1ccc(O)cc1 (stereo not drawn)	95.8% (inactive)
COc1cc(C2C3=C(CCCC3=O)OC3=C2C(=O)CCC3)ccc1OCC(=O)Nc1ccccc1	110% (inactive)
CCCC(=O)N(CCc1ccccc1)Cc1nc2ccccc2c(=O)[nH]1	90.4% (inactive)
Nn1c(SCC(=O)Nc2nccs2)nncc1=O	95.5% (inactive)
OCC(O)CN(c1ccccc1)c1ccccc1 (stereo not drawn)	94.3% (inactive)
